Source: the supplement of paper PMC6555819

Columns and labels:
Assay in all cases: PBM binding z-score (relative to random genomic background probes); higher = stronger binding; sequences stand for … in GC…GCGATTGACAGCGTAGAATGAAGG
[1] = system: FXR:RXRa (NR concentration 270 nM, RXRa partner concentration 90 nM)
How it was run: (§1)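 Custom Agilent 4×180K protein-binding microarrays carried double-stranded probes. Their 34-nt variable regions held direct-repeat seeds, single-nucleotide variants, half-site ablations and random human genomic background sequences. Arrays were incubated 1 h with ligand-free nuclear receptor dimers in PBS pH 7.4, 2% milk, 0.02% Triton X-100, 1 mM DTT, 0.2 mg/mL BSA and 0.4 mg/ml salmon testes DNA. Antibodies against each partner (one per run) detected binding, and scanned fluorescence was regression-normalized. Binding z-scores use random background probes as reference.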

[2] = system: LXRa:RXRa (NR concentration 270 nM, RXRa partner concentration 90 nM)
How it was run: as §1

[3] = system: LXRa homodimer (NR concentration 270 nM)
How it was run: as §1

[4] = system: LXRb:RXRa (NR concentration 270 nM, RXRa partner concentration 90 nM)
How it was run: as §1

[5] = system: LXRb homodimer (NR concentration 270 nM)
How it was run: as §1

[6] = system: PPARa:RXRa (NR concentration 270 nM, RXRa partner concentration 90 nM)
How it was run: as §1

[7] = system: PPARg:RXRa (NR concentration 180 nM, RXRa partner concentration 90 nM)
How it was run: as §1

[8] = system: PPARg:RXRa 270nM:90nM, anti-RXR (NR concentration 270 nM, RXRa partner concentration 90 nM)
How it was run: as §1

[9] = system: PPARg:RXRa 30nM:10nM, anti-RXR (NR concentration 30 nM, RXRa partner concentration 10 nM)
How it was run: as §1

[10] = system: PPARg:RXRa 90nM:30nM, anti-RXR (NR concentration 90 nM, RXRa partner concentration 30 nM)
How it was run: as §1

[11] = system: PPARg:RXRa DBDmut IVT, anti-RXR (DBD mutation: RXRa K156A/R161A, NR concentration 270 nM, RXRa partner concentration 90 nM)
How it was run: as §1

[12] = system: PPARg:RXRa IVT, anti-PPARg (NR concentration 270 nM, RXRa partner concentration 90 nM)
How it was run: as §1

[13] = system: PPARg DBDmut:RXRa IVT, anti-PPARg (DBD mutation: PPARg1 K132A/R137A, NR concentration 270 nM, RXRa partner concentration 90 nM)
How it was run: as §1

[14] = system: PPARg DBDmut IVT, anti-PPARg (DBD mutation: PPARg1 K132A/R137A, NR concentration 270 nM)
How it was run: as §1

[15] = system: PPARg homodimer (NR concentration 180 nM)
How it was run: as §1

[16] = system: PXR:RXRa (NR concentration 270 nM, RXRa partner concentration 90 nM)
How it was run: as §1

[17] = system: PXR homodimer (NR concentration 270 nM)
How it was run: as §1

[18] = system: RARa:RXR (NR concentration 270 nM, RXRa partner concentration 90 nM)
How it was run: as §1

[19] = system: RARa homodimer (NR concentration 270 nM)
How it was run: as §1

[20] = system: RARb:RXRa (NR concentration 270 nM, RXRa partner concentration 90 nM)
How it was run: as §1

Sequence | PBM binding z-score [1] | PBM binding z-score [2] | PBM binding z-score [3] | PBM binding z-score [4] | PBM binding z-score [5] | PBM binding z-score [6] | PBM binding z-score [7] | PBM binding z-score [8] | PBM binding z-score [9] | PBM binding z-score [10] | PBM binding z-score [11] | PBM binding z-score [12] | PBM binding z-score [13] | PBM binding z-score [14] | PBM binding z-score [15] | PBM binding z-score [16] | PBM binding z-score [17] | PBM binding z-score [18] | PBM binding z-score [19] | PBM binding z-score [20]
ATATGTAGGTTACATCCGGGCCATTCAGGCTATG | 0.546 | 2.67 | 0.422 | 1.05 | 0.287 | 3.13 | 5.08 | 4.09 | 1.51 | 3.05 | 7.19 | 7.09 | 3.74 | 3.02 | 0.583 | 0.633 | 0.119 | 0.816 | 0.221 | 1.15
CATACAGGGTCAGCTAGGCCAGAGTGGGGACGGC | 4.45 | 2.94 | 0.0582 | 2.72 | 0.724 | 4.31 | 2.96 | 3.01 | 0.597 | 1.9 | 1.06 | 2.57 | -0.069 | 1.07 | 1.44 | 2.19 | 0.0916 | 2.78 | 0.651 | 4.03
CGTCCAAGGTCAAATGTCAGTGAAGAGATGACGG | 7.54 | 5.76 | 1.47 | 4.6 | 2.22 | 6.09 | 6.34 | 6.37 | 3.35 | 5.7 | 3.67 | 4.11 | 0.495 | -0.392 | 2.49 | 4.82 | 1 | 5.67 | 0.72 | 5.38
CCTAGCAGGCCAGGGACACTCAAGCATTTCGCTT | -0.315 | -0.301 | -0.372 | -0.68 | -0.928 | -0.453 | 0.0348 | -0.505 | -0.943 | -0.701 | 0.0615 | -0.258 | -0.983 | -1.15 | -0.379 | -0.644 | -0.46 | -0.225 | -0.182 | 0.347
GGAACGACGGCAAAGTTGATAGCATCTGTCGACG | -0.522 | -0.556 | -0.557 | -0.755 | -0.926 | 0.00733 | 1.01 | 1.58 | 0.147 | 1.28 | -0.332 | -0.552 | -0.0147 | -1.18 | -0.573 | -0.362 | -0.756 | 0.0195 | -0.6 | -0.341
GTACCAAGGTGAATAGATCGTTGATGAGTAGGCG | 0.377 | 0.133 | -0.179 | -0.113 | -0.522 | 0.852 | 0.853 | 0.705 | 0.296 | 0.417 | 1.62 | 1.74 | 0.415 | 0.448 | 0.785 | -0.0465 | -0.049 | 0.221 | 0.712 | 1.13
GCGACTGGGTCAAAGCAGGTTACCATAAGGTTGG | 3.12 | 3.67 | -0.265 | 2.21 | -0.807 | 4.27 | 4.75 | 4.75 | 2.08 | 3.49 | 5.8 | 6.15 | 0.18 | 0.407 | 1.75 | 3.55 | -0.492 | 3.29 | -0.492 | 3.19
TATACAGGGTCAAAGGCCAGACTACGAATGTCGA | 7.5 | 6.15 | 2.32 | 4.84 | 2.22 | 6.39 | 8.41 | 7.38 | 5.4 | 7.02 | 2.56 | 5.03 | 3.07 | 1.98 | 2.4 | 4.42 | 0.626 | 6.23 | 1.41 | 4.56
ATCTCTAGGTAAAGTTCAGTGGAAGATCGATAGA | 1.56 | 2.02 | 1.68 | 1.29 | 1.27 | 2.23 | 2.75 | 3.85 | 2.32 | 3.46 | 2.46 | 2.61 | 1.21 | 1.71 | 1.29 | 2.07 | 1.8 | 1.44 | 1.81 | 2.86
ATCTGTAGGTTAGCTGGGGTCATTCAGACTAGGC | 3.92 | 6.12 | 3.25 | 4.61 | 1.64 | 4.22 | 2.15 | 3.26 | 0.98 | 2.02 | 2.69 | 2.92 | 1.42 | 1.67 | 2.28 | 6.74 | 4.22 | 6.24 | 1.28 | 3.19
